This is an account of results in PubChem BioAssay (NCI).

Each structure is given as a SMILES string. About 83,000 compounds went through this panel and 20% of them were active in at least one assay; those are over-represented in the sample as a whole.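 In brief: 96-well plates, 48 h treatment, single concentration, percent growth endpoint.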 A number with no mark means an inactive call. Active and inactive are the calls of the source. The calls were made as follows: active = growth percent below 10; inactive = the rest.

The first assay deals with A549/ATCC NSCLC. The experiment in a line: NCI-60 one-dose screen, 48 h (100 = growth as untreated, 0 = no growth, -100 = all killed). As to conditions: 10 µM unless noted.
For the molecule `CNC(=O)c1cc(Oc2ccc3nc(NC(=O)Nc4ccc(CN5CCOCC5)c(C(F)(F)F)c4)sc3c2)ccn1`, the growth was 20.9%.
Take `COc1ccc(-c2cc(-c3cccnc3)nc3sc4c(=O)n(-c5ccc(C)cc5)cnc4c23)cc1OC`: the growth was 103%.
In the case of `COc1ccc(-c2cc(-c3cccnc3)nc3sc4c(=O)n(-c5ccc(C)cc5)nnc4c23)cc1OC`, the growth was 102%.
In the case of `CN1CCN(Cc2ccc(NC(=O)c3[nH]ncc3Nc3ncnc4[nH]ccc34)cc2)CC1`, the growth was 11.4%.
`CN1CCN(Cc2ccc(NC(=O)c3[nH]ncc3Nc3ncnc4c3CCC4)cc2)CC1`: the growth is 17.2%.
On the same count and under the same terms, the same measure for `O=C(Nc1ccc(CN2CCOCC2)cc1)c1[nH]ncc1Nc1ncnc2sccc12`: 13.6%; for `COc1ccc(-c2cn3c(-c4ccc(OC)cc4)cnc3c(Oc3ccc4c(C)cc(=O)oc4c3)n2)cc1`: 16.5%; for `CN1CCN(Cc2ccc(NC(=O)c3[nH]ncc3Nc3ncnc4sccc34)cc2)CC1`: 13.5%.
Still for that read-out and setting: the result for `CCCCCCCCCc1cc(CN2CCCCC2)c(O)c(CN2CCCCC2)c1` reads 61.9%; that for `Cn1c2ccccc2c2c3c(c4c5ccccc5[nH]c4c21)C(=O)N(N)C3=O`, 66.4%; that for `Cn1c2ccccc2c2c3c(c4c5ccccc5n(CCCCCC#N)c4c21)C(=O)N(O)C3=O`, 34.2%.
`COC(/C=C/c1ccc([N+](=O)[O-])cc1)OC`: the growth is 95.4%.
On the same count and under the same terms, the same measure for `O=C(CNC1C2CC3CC(C2)CC1C3)Sc1nnc2sc3ccccc3n12` (stereo not drawn): 108%; for `CN1CCN(Cc2ccc(NC(=O)c3[nH]ncc3Nc3ccnc4ccsc34)cc2)CC1`: 24.1%.
Turning to `CS(=O)(=O)c1ccc(-c2cnc3ccc(-c4cccc(S(C)(=O)=O)c4)nn23)cc1`, the growth was 31%.

The next assay deals with 786-0 renal. Described as above. As to conditions: 10 µM unless noted.
In the case of `Cc1cc(N/N=C/c2nc(-c3ccc(Cl)cc3)oc2C)c2cc(Br)ccc2n1`, the growth was 24.6%.
Same read-out and setting: the same measure for `COc1cc(-c2cc(-c3nc4ccc(Cl)cc4[nH]3)[nH]n2)cc(OC)c1OC`: 65.1%; for `CN(C)c1ccc(/C=C\C2=[N+](C)c3ccccc3C2(C)C)cc1`: 18.1%.
As to `COc1ccc(C/C(C)=C(\c2ccc(Cl)cc2)c2ccc(OCCN3CCCCCC3)cc2)cc1`, the growth was 86.3%.
Same read-out and setting: the result for `O=C1C=CC(=O)N1c1ccc(Cc2ccc(N3C(=O)C=CC3=O)cc2)cc1` reads 97.1%; that for `O=C(Nc1ccc(Oc2ccc(F)cc2)c(Cl)c1)c1cccnc1`, 92.3%; that for `OC(c1cccc(C(F)(F)F)c1)c1cnccc1NC1CCCCCC1` (stereo not drawn), 56.2%.
Consider `NS(=O)(=O)c1ccc(Nc2nc3n[nH]c(Nc4ccccc4)c3c(=O)[nH]2)cc1`, for which the growth is 101%.
`O=C1/C(=C/c2ccccc2)CN(CCC(=O)N2C/C(=C\c3ccccc3)C(=O)/C(=C/c3ccccc3)C2)C/C1=C\c1ccccc1`: the growth was 73%.
For the molecule `O=C1C(=O)N(CCCCn2cc(CO)nn2)c2ccccc21`, the growth is 99.9%.
On the same count and under the same terms, the result for `Cc1cc(Nc2nc(N3CCN(C)CC3)nc3ccccc23)n[nH]1` reads 59.8%; that for `CC(=O)C1=C(O)C=C2Oc3c(C(=O)/C=C/c4cc(Cl)cc(Cl)c4)c(O)c(C)c(O)c3[C@]2(C)C1=O`, -34.9% (active).
The same measure, in the same setting: the same measure for `COc1cc(-c2c3sc(=O)[nH]c3nc3c2c(=O)[nH]n3C(C)C)cc2c1OCO2`: 106%; for `O=C1/C(=C/c2ccc(Cl)c(Cl)c2)CN(C(=O)CCN2CCC(=NO)CC2)C/C1=C\c1ccc(Cl)c(Cl)c1`: -79.6% (active); for `CCN(CC)CCCC(C)Nc1ccnc2c(OC)cccc12` (stereo not drawn): 113%.
Same read-out and setting: the result for `O=C([C@@H](COCc1ccccc1)N1C(=O)[C@@H](N2C(=O)OC[C@@H]2c2ccccc2)[C@H]1/C=C/c1ccccc1)N1CCC(CCN2CCCCC2)CC1` reads 83.3%; that for `OCCNCCNc1c2ccccc2nc2ccccc12`, 84.9%; that for `CC[C@H](Nc1ncnc(N)c1C(N)=O)c1nc2cccc(NCc3ccc(C(=O)NO)cc3)c2c(=O)n1-c1ccccc1`, 90.3%.
With `CN1CCN(Cc2ccc(NC(=O)c3cncc(C#Cc4cnc(N)c5cccnc45)c3)cc2C(F)(F)F)CC1`, the growth was 32.8%.
On the same count and under the same terms, the result for `C=C1CC2(OC1=O)C(=O)N(CCCCCCCCCCCCN1C(=O)C3(CC(=C)C(=O)O3)c3ccccc31)c1ccccc12` (stereo not drawn) reads 99.1%; that for `C=CC[N+]1(CC)CCN=C1CCCCCCCCCCCCCCCCC` (stereo not drawn), -98.4% (active).
With `CN1/C(=C\C=C\C2=[N+](C)c3ccccc3C2(C)C)C(C)(C)c2ccccc21`, the growth is 2.93% (active).
With `COc1ccc(C/C(C)=C(\c2ccc(OCCN3CCCCCC3)cc2)c2ccc(OC(=O)C3CCCCC3)cc2)cc1`, the growth is 68.9%.
